D1 PAM – enhances dopamine response at the human D1 receptor | P21728 | HEK293 TREx D1 cells, calcium flux, dopamine EC20 potentiation | potentiation, % at 10 µM | 360,000 tested, 0.036% active | AID 504651; in the data active means potentiation above about 30%; further: 0% is about no effect
Target sequence (P21728 whole entry, looked up): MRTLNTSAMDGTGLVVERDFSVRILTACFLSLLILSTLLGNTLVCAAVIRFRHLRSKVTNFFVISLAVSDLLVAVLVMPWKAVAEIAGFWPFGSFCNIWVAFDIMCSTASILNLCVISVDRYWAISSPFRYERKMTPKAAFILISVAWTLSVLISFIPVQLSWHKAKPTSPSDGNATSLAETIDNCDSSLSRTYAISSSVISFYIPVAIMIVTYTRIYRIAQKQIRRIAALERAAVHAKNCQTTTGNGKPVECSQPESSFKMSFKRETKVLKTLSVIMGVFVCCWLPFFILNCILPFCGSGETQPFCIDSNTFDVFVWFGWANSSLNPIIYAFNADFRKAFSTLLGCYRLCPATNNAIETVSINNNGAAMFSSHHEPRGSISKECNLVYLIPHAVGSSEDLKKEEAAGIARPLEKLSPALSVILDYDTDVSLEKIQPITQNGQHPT
D1 agonist – agonists of human D1 dopamine receptor | activation, % at 2 µM | 360,000 tested, 1% active | HEK293 T-REx D1 cells, calcium flux, agonist mode | P21728; further: 0% is about no effect
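Inducible HEK293 T-REx D1 cells, force-coupled to calcium signalling, were plated at 4000 cells/well with tetracycline and held overnight at 30 C. After no-wash calcium dye loading, compound-evoked calcium rise over 180 s flagged agonists.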
TRHR ag – TRH receptor (human) agonism; P34981; TRHR cells, calcium flux fluo-8, FDSS agonist mode; activation, % at 2 µM; 360,000 tested, 0.18% active; further: 0% is about no effect
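Steps: seed TRHR cells overnight; add fluo-8 no-wash Ca dye, RT 30 min–1.5 h; record 10 s baseline; pin-transfer compounds; monitor fluorescence 1 cycle/s for the agonist window. Calcium increases flag candidate agonists.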
D1 antag – blocks dopamine activation of the human D1 receptor. P21728. HEK293 TREx D1 cells, calcium flux, dopamine EC80; hits give low values. activity change, negative = inhibition, % at 10 µM. 360,000 tested, 3.2% active. AID 504652; in the data active means activity change below about -30%; further: on the % scale 0 is the no-effect control and ±100 the full control effect
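After overnight tetracycline induction at 30 C, force-coupled D1 HEK293 cells took up a no-wash calcium dye at room temperature. Compounds were added and monitored 180 s, and the response to EC80 dopamine was then recorded.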
TRHR PAM – TRH receptor (human) allosteric enhancement. 360,000 tested, 0.66% active. P34981. enhancement, % at 2 µM. TRHR cells, fluo-8 calcium fluorescence, EC20 TRH enhancement; in the data active means enhancement above about 30%; further: 0% is about no effect
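Enhancer read-out: after compound pinning and an initial kinetic agonist-mode read, an EC20 of TRH (10 nM final) was injected and fluo-8 calcium signal (Ex 480/Em 530) followed at 1 s/cycle for 100 cycles in TRHR-expressing cells.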
An asterisk follows results filed as active; . = no result given; ! = not active in a repeat. In the library only some 4.6% were active in any assay of this set; here they are far more common. Unless noted, no stated cut-off is given here; in the data, active means activation above about 30%; inactive means the rest.

SMILES	D1 PAM	D1 agonist	TRHR ag	D1 antag	TRHR PAM
CC(=O)c1cccc(NC(=O)COC(=O)c2ccccc2C)c1	-4	15	-1	-17	31*
COc1cc(NC(=O)N2CCSc3ccccc32)cc(OC)c1OC	-3	-2	0	2	3
CN(C(=O)COC(=O)c1cccnc1Nc1ccccc1F)C1CCS(=O)(=O)C1 (stereo unspecified)	-2	0	-2	-31*	-2
O=C(CN1C(=O)NC2(CCCCCCC2)C1=O)Nc1ccc(Br)cc1	2	0	0	-40*	0
CCn1cc2nc(SCC(=O)Nc3cc(OC)ccc3OC)n(Cc3ccc(Cl)cc3)c(=O)c2n1	5	1	1	12	12
NC(=O)CC(NC(=O)Cc1ccc(Br)cc1)c1ccc(NCCN2CCCC2)c([N+](=O)[O-])c1 (stereo unspecified)	-3	0	0	-1	2
Cc1ccc(NC(=O)c2ncn(-c3ccccc3)n2)cc1Cl	-3	-2	-1	-4	1
C#CCOCCOCCOCCNc1nc(N2CCN(C(=O)CCCCCCCCCCNC(=O)[C@H](CCCCN)n3cc(C[C@@H](C)CC)nn3)CC2)nc(N2CCN(C(=O)CCCCCCCCCCNC(=O)[C@H](CCCN=C(N)N)n3cc(C[C@@H](C)CC)nn3)CC2)n1	-8	2	0	-12	-2
O=C(COC(=O)c1cccc(OC(F)F)c1)NC(=O)NC1CCCCC1	-3	43*	-1	-11	2
Cc1ccc(S(=O)(=O)N2CCCN(C(C)c3nc4ccccc4c(=O)[nH]3)CC2)cc1 (stereo unspecified)	-5	2	0	-38*	5
COc1ccc(N2C(=O)C3CCCN3C2c2ccc(Cl)cc2)cc1 (stereo unspecified)	-4	1	0	0	8
CC1CC(C)CN(S(=O)(=O)N2CCC(C(=O)NCCc3ccccc3)CC2)C1 (stereo unspecified)	-4	5	0	-11	-2
Cc1ccccc1NC(=S)NCC1CCN(C(C)c2ccccc2)C1 (stereo unspecified)	-4	0	-1	-36*	1
COc1ccc(-c2ccc(CCC(=O)O)n2CC(=O)Nc2cccc(Cl)c2C)cc1	0	-2	1	-17	-7
N#Cc1ccc(-c2ccco2)nc1SCc1ccccc1	-12	1	0	-93*	-17
CCOc1ccc(CCNC(=O)CSCc2nc(-c3cccc(C)c3)oc2C)cc1OCC	-4	4	1	4	0
Cc1[nH]n(-c2ccccc2)c(=O)c1N=Nc1ccc(C(=O)O)cc1	-2	2	-1	5	-4
O=C(Nc1ccc(NC(=O)c2cc3ccccc3o2)cc1)c1ccc2c(c1)OCCO2	1	3	-1	-43*	3
CC(=O)Nc1ccc(NC(=O)C2CC(=O)N(Cc3ccco3)C2)cc1 (stereo unspecified)	-5	13	0	3	-7
COc1ccccc1CNC(=O)/C=C/c1cc2c(cc1Br)OCO2	-1	8	0	-30*	0
Cc1nn(CC(=O)Nc2ccc(Cl)cc2)c(=O)c2cc(-c3ccccc3)nn12	7	0	0	0	-5
CCCCCCN(C(=O)CCCCCN1C(=O)NC(c2ccc(C(C)(C)C)cc2)C(C(=O)OCc2ccccc2)=C1C)C(C(=O)NCCCC)c1ccc(OCC(=O)OC)c(C(=O)OC)c1 (stereo unspecified)	-5	17	3	-13	-5
O=C(Nc1ccc(F)c(Cl)c1)c1cc(S(=O)(=O)NCc2ccc3c(c2)OCO3)ccc1F	-1	0	1	-8	14
Cc1ccccc1-c1nc(CS(=O)(=O)CC(=O)N2CCOCC2)c(C)o1	-3	7	0	3	10
CSc1ncc(C(=O)NCc2ccc(F)cc2)c(-c2ccccc2)n1	5	-2	10	-3	-5
SMILES	D1 PAM	D1 agonist	TRHR ag	D1 antag	TRHR PAM
O=C1OC(CO)CN1Cc1ccccc1 (stereo unspecified)	4	0	0	-40*	0
COc1ccc(S(=O)(=O)Nc2cc(Cl)ccc2-n2cncn2)cc1	-1	0	1	-62*	6
O=C(COc1cccnc1[N+](=O)[O-])N1CCc2ccccc21	0	-2	0	13	31*
CCOC(=O)c1c(NC(=O)Nc2ccc(F)cc2)sc(C(=O)N(C)C)c1C	0	0	0	-24	4
O=C(NCc1nnc(-c2cc3ccccc3[nH]2)s1)c1ccccc1	-5	3	1	4	-3
CCC(Oc1ccc(F)cc1)C(=O)Nc1nc(-c2ccc(F)cc2)ns1 (stereo unspecified)	-1	26	4	-15	-7
O=C(CCCn1c(=O)[nH]c2ccsc2c1=O)N1CCN(c2ccccn2)CC1	-1	0	0	-6	30*
Cc1cc(C)nc(/N=C(\N)Nc2ccc(SC(F)F)cc2)n1	-7	43*	9	-49*	0
COc1ccc(S(=O)(=O)NCCc2csc(-c3cccc(F)c3)n2)cc1OC	-1	6	0	-4	2
CCCCNC(=O)CSc1nnc(-c2ccc(S(=O)(=O)N3CCCC3)cc2)n1C	-7	-2	1	-68*	-2
CCSC1=NCCN1S(=O)(=O)c1ccc(NC(C)=O)cc1	-3	-2	1	-8	-4
Cc1ccc(NC(=O)c2ccc3c(c2)C(=O)N(c2ccccc2C)C3=O)nc1	.	16	0	-36*	0
CCCCCCCOC(=O)C[N+](C)(C)CCOC1CC2CCC1(C)C2(C)C (stereo unspecified)	6	131*	1	42	-1
COc1cc(CNC2CCCC2)c(Br)cc1OC1CCCC1	-12	20	0	-30*	-3
Cc1ccc(C(=O)NCc2ccccc2CN2CCCC2)cc1S(=O)(=O)N1CCOCC1	-20	0	0	-22	0
O=C(COC(=O)c1cccc2c1C(=O)c1ccccc1C2=O)NC1CCCCC1	3	7	0	-78*	4
Cc1ccc(N2CCN(C(=O)C3CCN(S(=O)(=O)c4ccc5c(c4)oc(=O)n5C)CC3)CC2C)cc1 (stereo unspecified)	-3	12	-1	-44*	-3
CN(Cc1cccs1)C(=O)/C=C/c1ccccc1[N+](=O)[O-]	-8	10	0	-41*	13
Clc1ccc2c(c1)CNc1c(ncnc1N1CCOCC1)O2	-9	3	-1	-43*	0
Oc1ccc(/C=N/N(c2ccccc2)c2ccccc2)c(O)c1O	-4	1	1	-9	-2
CCCn1c(NC(=O)C2CCN(C(=O)c3ccccc3C)CC2)nc2ccccc21	-5	1	0	0	-4
Cn1c(=O)c(=O)n(C)c2cc(S(=O)(=O)CCC(=O)Nc3ccc(F)cc3)ccc21	1	0	0	19	1
CC(C)(C)CC(C)(C)NCC(O)COc1c(F)cc(Br)cc1F (stereo unspecified)	-8	39*	2	7	21

Assay outcomes: PubChem BioAssay, National Center for Advancing Translational Sciences (NCATS)
